Measurements as given in PubChem BioAssay (Tox21).
Results filed as inconclusive are left out. The source made the active and inactive calls. Unless noted, calls follow the shape of the dose curve; as a rule, active = well fitted curve in the direction sought with a large enough effect in the repeat runs; inconclusive = weak or mixed curves; inactive = no such curve, though single readings can be large; an effect the other way counts as inactive or inconclusive.

How the values were obtained:
[1] = molecular target: Retinoic acid receptor RXR-alpha (Homo sapiens) (UniProt P19793); experiment: qHTS assay to identify small molecule agonists of the RXR signaling pathway (AID 1159527; calls by dose curve; also: nearly all actives have a fitted effect of over 35% in size)
Chain of Retinoic acid receptor RXR-alpha (Homo sapiens) (P19793 whole entry, looked up): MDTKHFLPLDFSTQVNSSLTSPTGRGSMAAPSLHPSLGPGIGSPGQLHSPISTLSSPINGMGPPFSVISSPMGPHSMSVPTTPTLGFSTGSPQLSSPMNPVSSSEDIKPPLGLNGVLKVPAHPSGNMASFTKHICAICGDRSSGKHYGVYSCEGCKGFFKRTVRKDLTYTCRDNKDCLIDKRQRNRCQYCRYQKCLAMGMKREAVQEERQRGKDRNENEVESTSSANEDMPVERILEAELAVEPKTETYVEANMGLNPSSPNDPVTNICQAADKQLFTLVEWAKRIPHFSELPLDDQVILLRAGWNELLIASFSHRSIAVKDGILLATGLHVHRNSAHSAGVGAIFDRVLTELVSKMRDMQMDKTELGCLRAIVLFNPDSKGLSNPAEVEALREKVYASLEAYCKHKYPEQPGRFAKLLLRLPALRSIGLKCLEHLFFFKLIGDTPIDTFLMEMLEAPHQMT
Procedure, shortened: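 Using 9-cis retinoic acid as the reference agonist, chemicals were tested in HEK 293T cells […] for 16 hr; substrate loading lasted 2 hr at room temperature.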

[2] = qHTS assay to identify small molecule agonists of the RXR signaling pathway - cell viability counter screen (AID 1159529); also: series mostly up to about 77 µM; nearly all actives have a fitted effect of over 50% in size
Procedure, shortened: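 Compounds dissolved in DMSO were pinned onto HEK 293T cells carrying a beta-lactamase reporter under RXR-alpha control and incubated 16 hr. Cytotoxicity was then quantified by CellTiter-Glo luminescence.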

[3] = qHTS assay to identify small molecule antagonists of the retinoid acid receptor (RAR) signaling pathway - cell viability counter screen (AID 1159551); also: nearly all actives have a fitted effect of over 35% in size
Procedure, shortened: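 Cytotoxicity counter screen: ATP content quantified by CellTiter-Glo luminescence in C3RL4 cells treated 6 hr at 37 C with compound and retinol (1 uM final). Cells plated at 1,000/well and cultured overnight before dosing.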

[4] = qHTS assay to identify small molecule antagonists of the estrogen related receptor (ERR) signaling pathway from Tox21 library - cell viability counter screen (AID 1224834); also: nearly all actives have a fitted effect of over 30% in size
Procedure, shortened: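 CellTiter-Fluor fluorescence, read after 30 min at 37 C, measures viability of ERR cells. Cells plated at 2,000/well and incubated 6 h before pin-tool compound addition, then exposed 17.5 hours at 37 C.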

[5] = molecular target: Luciferin 4-monooxygenase (Photinus pyralis) (UniProt P08659); experiment: qHTS assay to identify small molecule inhibitors of firefly luciferase (AID 1224835); also: nearly all actives have a fitted effect of over 25% in size; also: potency is read from the fitted curve at half-maximal effect; as to activity change, negative = inhibition: series mostly up to about 120 µM
Chain of Luciferin 4-monooxygenase (Photinus pyralis) (P08659 whole entry, looked up): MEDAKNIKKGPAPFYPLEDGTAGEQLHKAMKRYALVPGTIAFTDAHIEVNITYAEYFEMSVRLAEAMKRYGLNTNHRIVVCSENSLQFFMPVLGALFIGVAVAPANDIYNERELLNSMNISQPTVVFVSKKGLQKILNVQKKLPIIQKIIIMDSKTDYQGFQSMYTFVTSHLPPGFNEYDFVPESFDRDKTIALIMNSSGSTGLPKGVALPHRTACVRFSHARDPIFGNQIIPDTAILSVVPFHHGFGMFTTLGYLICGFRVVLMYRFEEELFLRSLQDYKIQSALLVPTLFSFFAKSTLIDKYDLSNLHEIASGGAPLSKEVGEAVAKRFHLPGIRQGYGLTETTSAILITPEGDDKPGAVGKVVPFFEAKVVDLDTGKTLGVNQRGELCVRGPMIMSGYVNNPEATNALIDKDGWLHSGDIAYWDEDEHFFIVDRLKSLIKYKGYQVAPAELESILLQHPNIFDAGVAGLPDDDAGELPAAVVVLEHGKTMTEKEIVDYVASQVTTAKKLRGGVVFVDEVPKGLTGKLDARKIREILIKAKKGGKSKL
Procedure, shortened: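 Inhibition of purified Photinus luciferase is measured by luminescence. Substrate levels (D-luciferin, ATP) sit at their KM values. Each compound is tested in a concentration series.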

[6] = qHTS assay to identify small molecule agonists of the constitutive androstane receptor (CAR) signaling pathway - cell viability counter screen (AID 1224836); also: series mostly up to about 92 µM; nearly all actives have a fitted effect of over 45% in size
Procedure, shortened: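 23 h treatment, 37 C, 5% CO2. Cell line: HepG2 stably expressing hCAR with a CYP2B6-2.2kb construct. Co-treatment: PK11195, 0.75 uM final. Read-out: CellTiter-Fluor fluorescence intensity.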

[7] = qHTS assay to identify small molecule antagonists of the constitutive androstane receptor (CAR) signaling pathway - cell viability counter screen (AID 1224837); also: series mostly up to about 92 µM; nearly all actives have a fitted effect of over 45% in size
Procedure, shortened: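 Cytotoxicity counter-screen: CellTiter-Fluor fluorescence after 23 h compound exposure (15-point qHTS) in double-stable HepG2-CYP2B6-hCAR cells, with 50 nM CITCO added.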

[8] = qHTS assay to identify small molecule antagonists of the estrogen related receptor signaling pathway with the pleiotropic PPARgamma coactivator (PGC) from Tox21 10K library - cell viability counter screen (AID 1224840; active = well fitted cell-killing curve with a large enough effect in the repeat runs, not every such curve was filed as active; also: nearly all actives have a fitted effect of over 40% in size)
Procedure, shortened: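 Counter-screen for cytotoxicity: after 17.5 h compound exposure at 37 C, CellTiter-Fluor reagent added to PGC/ERR cells for 30 min and fluorescence read. Cells were seeded at 2,000 per well 6 h before dosing.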

[9] = molecular target: Nuclear receptor subfamily 1 group I member 3 (Homo sapiens) (UniProt Q14994); experiment: qHTS assay to identify small molecule antagonists of the constitutive androstane receptor (CAR) signaling pathway (AID 1224838);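 also: HepG2 cells stably expressing hCAR with CYP2B6 luciferase reporter stimulated by CITCO; nearly all actives have a fitted effect of over 40% in size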
Chain of Nuclear receptor subfamily 1 group I member 3 (Homo sapiens) (Q14994 whole entry, looked up): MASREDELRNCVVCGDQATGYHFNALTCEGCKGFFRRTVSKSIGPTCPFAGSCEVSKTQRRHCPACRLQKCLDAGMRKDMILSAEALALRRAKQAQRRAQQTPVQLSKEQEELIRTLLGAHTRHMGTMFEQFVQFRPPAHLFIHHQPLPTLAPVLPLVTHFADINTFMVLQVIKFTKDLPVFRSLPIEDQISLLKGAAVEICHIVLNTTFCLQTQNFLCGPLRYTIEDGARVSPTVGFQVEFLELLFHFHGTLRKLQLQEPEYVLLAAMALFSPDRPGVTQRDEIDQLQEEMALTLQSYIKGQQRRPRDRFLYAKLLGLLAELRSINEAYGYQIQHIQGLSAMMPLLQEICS
Procedure, shortened: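 Antagonism measured as luciferase signal (ONE-Glo, 30 min, room temperature) in CAR-stimulated cells: HepG2-CYP2B6-hCAR double-stable line exposed 24 hr at 37 C to compound in a 15-point series plus 50 nM CITCO.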

[10] = molecular target: Nuclear receptor subfamily 1 group I member 3 (Homo sapiens) (UniProt Q14994); experiment: qHTS assay to identify small molecule agonists of the constitutive androstane receptor (CAR) signaling pathway (AID 1224839);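 also: HepG2 cells stably carrying human CAR and a CYP2B6 luciferase reporter; series mostly up to about 92 µM; nearly all actives have a fitted effect of over 15% in size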
Procedure, shortened: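 Compounds tested at 15 concentrations on HepG2 cells stably harbouring hCAR and CYP2B6-2.2kb reporter constructs, co-treated with PK11195 (0.75 uM final), 24 h at 37 C; luminescent reporter signal quantified.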

[11] = qHTS assay to identify small molecule antagonists of the estrogen related receptor signaling pathway with the pleiotropic PPARgamma coactivator (PGC) from Tox21 10K library (AID 1224841; call rule not given here; also: actives are mostly falling curves and most rising ones were filed inactive; nearly all actives have a fitted effect of over 50% in size; also: potency is read from the fitted curve at half-maximal effect; as to activity, negative = inhibition: series mostly up to about 92 µM)
Procedure, shortened: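 Luminescence (One-Glo, 30 min at room temperature) after 18 h compound treatment at 37 C of PGC/ERR reporter cells plated at 2,000 cells/well and settled 6 h beforehand.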

[12] = qHTS assay to identify small molecule agonists of the estrogen related receptor signaling pathway with the pleiotropic PPARgamma coactivator (PGC) from Tox21 10K library (AID 1224842); also: nearly all actives have a fitted effect of over 15% in size
Procedure, shortened: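 Luminescence from One-Glo (30 min, room temperature) measured after PGC/ERR cells had 18 h at 37 C with pinned compound (23 nL in DMSO). Cells had been seeded at 2,000 per well and pre-incubated 6 h.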
% is scaled to controls: 0 for no effect and ±100 for the full control effect.

NC(CS)C(=O)O (configuration not stated)
inactive: Potency [1] | Potency [2] | outcome [3] | Potency [4] | Potency [5] | outcome [6] | outcome [7] | outcome [8]

C=C[Si](OC)(OC)OC
inactive: Potency [1] | Potency [2] | outcome [3] | Potency [4] | Potency [5] | outcome [6] | outcome [7] | Potency [9] | outcome [8]

CCCC(=O)O[C@]1(C(=O)CCl)[C@@H](C)C[C@H]2[C@@H]3CCC4=CC(=O)C=C[C@]4(C)[C@@]3(F)C(=O)C[C@@]21C
inactive: Potency [1] | Potency [2] | outcome [3] | Potency [4] | Potency [5] | outcome [6] | outcome [7] | Potency [10] | outcome [8]

C[C@H](O)C(=O)Nc1c(I)c(C(=O)NC(CO)CO)c(I)c(C(=O)NC(CO)CO)c1I
inactive: Potency [1] | Potency [2] | outcome [3] | Potency [4] | Potency [5] | outcome [6] | outcome [7] | Potency [9] | Potency [10] | outcome [8]

N[C@@H](CS)C(=O)O
inactive: Potency [1] | Potency [2] | outcome [3] | Potency [4] | Potency [5] | outcome [6] | outcome [7] | outcome [8]

NCC[C@H](O)C(=O)N[C@@H]1C[C@H](N)[C@@H](O[C@H]2O[C@H](CN)[C@@H](O)[C@H](O)[C@H]2O)[C@H](O)[C@H]1O[C@H]1O[C@H](CO)[C@@H](O)[C@H](N)[C@H]1O
inactive: activation [1] 7.2% [at 0.29 µM] | activity change, negative = cytotoxicity [2] 9.63% [at 0.29 µM] | activity change, negative = cytotoxicity [3] 2.52% [at 0.349 µM] | viability change, negative = cytotoxic [4] 0.879% [at 0.349 µM] | activity change, negative = inhibition [5] -1.73% [at 0.435 µM] | viability change, negative = cytotoxic [6] 2.17% [at 0.349 µM] | activity change, negative = cytotoxicity [7] 3.03% [at 0.349 µM] | activity, negative = inhibition [9] -4.74% [at 0.349 µM] | activation [10] 1.57% [at 0.349 µM] | viability change, negative = cytotoxic [8] 1.22% [at 0.349 µM]

O=[N+]([O-])c1ccc(CCO)cc1
inactive: Potency [1] | Potency [2] | outcome [3] | Potency [4] | Potency [5] | outcome [6] | outcome [7] | Potency [9] | Potency [10] | outcome [8]

C#CC(O)C(CC)CCCC (configuration not stated)
inactive: Potency [1] | Potency [2] | outcome [3] | Potency [4] | Potency [5] | outcome [6] | outcome [7] | Potency [9] | outcome [8]

Nc1cc(N)cc(C(=O)O)c1
inactive: Potency [1] | Potency [2] | outcome [3] | Potency [4] | Potency [5] | outcome [6] | outcome [7] | outcome [8]

[O-][N+](=Nc1ccccc1)c1ccccc1
inactive: Potency [1] | Potency [2] | outcome [3] | Potency [4] | outcome [6] | outcome [7] | outcome [8]
active: Potency [5] 11.3 µM

O=C(O)c1ccc[n+]([O-])c1
inactive: Potency [1] | Potency [2] | outcome [3] | Potency [4] | Potency [5] | outcome [6] | outcome [7] | outcome [8]

CCN(CC)S(=O)(=O)c1ccc(C(=O)O)cc1
inactive: Potency [1] | Potency [2] | outcome [3] | Potency [4] | Potency [5] | outcome [6] | outcome [7] | Potency [9] | outcome [8]

CCCCCCCCCCC1CO1 (configuration not stated)
inactive: Potency [1] | Potency [2] | outcome [3] | Potency [4] | Potency [5] | outcome [6] | outcome [7] | outcome [8]

CCOC(=O)[C@H](CCc1ccccc1)N[C@@H](C)C(=O)N1CCC[C@H]1C(=O)O
inactive: Potency [1] | Potency [2] | outcome [3] | Potency [4] | Potency [5] | outcome [6] | outcome [7] | outcome [8] | Potency [11] | Potency [12]

c1ccc2cnncc2c1
active: Potency [11] 27.4 µM
inactive: Potency [1] | Potency [2] | outcome [3] | Potency [4] | Potency [5] | outcome [6] | outcome [7] | outcome [8] | Potency [12]

O=C(O)c1ccccc1S
inactive: Potency [1] | Potency [2] | outcome [3] | Potency [4] | outcome [6] | outcome [7] | outcome [8]

COC(=O)CCCC(=O)O
inactive: Potency [1] | Potency [2] | outcome [3] | Potency [4] | Potency [5] | outcome [6] | Potency [9] | outcome [8]

CC(=O)O[C@H](CC(=O)[O-])C[N+](C)(C)C
inactive: Potency [1] | Potency [2] | outcome [3] | Potency [4] | Potency [5] | outcome [6] | outcome [7] | outcome [8] | Potency [11] | Potency [12]

COc1cccc(Br)c1
inactive: Potency [1] | Potency [2] | outcome [3] | Potency [4] | Potency [5] | outcome [6] | outcome [7] | outcome [8] | Potency [11] | Potency [12]

COc1cc(O)cc(O)c1
inactive: Potency [1] | Potency [2] | outcome [3] | Potency [4] | Potency [5] | outcome [6] | Potency [9] | Potency [10] | outcome [8]

CN1[C@@H]2CC[C@H]1CC(NC(=O)n1c(=O)[nH]c3ccccc31)C2 (some centres not stated)
inactive: Potency [1] | Potency [2] | outcome [3] | Potency [4] | Potency [5] | outcome [6] | outcome [7] | outcome [8] | Potency [11] | Potency [12]

Nc1ncnc2c1ncn2Cc1c(F)cccc1Cl
inactive: Potency [1] | Potency [2] | outcome [3] | Potency [4] | Potency [5] | outcome [6] | outcome [7] | outcome [8] | Potency [11] | Potency [12]

O=C(O)/C=C/c1ccc(/C=C/C(=O)O)cc1
inactive: Potency [1] | Potency [2] | outcome [3] | Potency [4] | Potency [5] | outcome [6] | Potency [9] | Potency [10] | outcome [8]
